Columns and labels:
Assay in all cases: log2 ratio of Biotin-Ahx-Ub-VS probe labelling (fragment/DMSO); higher = less target engagement (more negative = stronger competition), active = hit call of the paper (q ≤ 0.05, log2 ratio ≤ -1)
Details in all cases: compound concentration: 200 uM; treatment time: 3 h
USP34 = USP34 (UniProt Q70CQ2)
How it was run: (§1)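 Labelling with Biotin-Ahx-Ub-VS (0.5 µM final, 1 h) followed a 3 h triplicate treatment of HEK293T lysate (495 µg per sample, Tris/CHAPS/IGEPAL buffer with protease inhibitors) with fragment at 200 µM or vehicle. Labelled DUBs were NeutrAvidin-enriched, digested with LysC and trypsin, and run by diaPASEF LC-MS/MS. The values, average log2 fragment/vehicle ratios by unpaired t-test, come from global-median-normalised Spectronaut label-free quantities. Proteins with ≥2 unique peptides were used.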

USP36 = biological target: T1, USP36 (UniProt Q9P275)
T1 sequence (whole entry): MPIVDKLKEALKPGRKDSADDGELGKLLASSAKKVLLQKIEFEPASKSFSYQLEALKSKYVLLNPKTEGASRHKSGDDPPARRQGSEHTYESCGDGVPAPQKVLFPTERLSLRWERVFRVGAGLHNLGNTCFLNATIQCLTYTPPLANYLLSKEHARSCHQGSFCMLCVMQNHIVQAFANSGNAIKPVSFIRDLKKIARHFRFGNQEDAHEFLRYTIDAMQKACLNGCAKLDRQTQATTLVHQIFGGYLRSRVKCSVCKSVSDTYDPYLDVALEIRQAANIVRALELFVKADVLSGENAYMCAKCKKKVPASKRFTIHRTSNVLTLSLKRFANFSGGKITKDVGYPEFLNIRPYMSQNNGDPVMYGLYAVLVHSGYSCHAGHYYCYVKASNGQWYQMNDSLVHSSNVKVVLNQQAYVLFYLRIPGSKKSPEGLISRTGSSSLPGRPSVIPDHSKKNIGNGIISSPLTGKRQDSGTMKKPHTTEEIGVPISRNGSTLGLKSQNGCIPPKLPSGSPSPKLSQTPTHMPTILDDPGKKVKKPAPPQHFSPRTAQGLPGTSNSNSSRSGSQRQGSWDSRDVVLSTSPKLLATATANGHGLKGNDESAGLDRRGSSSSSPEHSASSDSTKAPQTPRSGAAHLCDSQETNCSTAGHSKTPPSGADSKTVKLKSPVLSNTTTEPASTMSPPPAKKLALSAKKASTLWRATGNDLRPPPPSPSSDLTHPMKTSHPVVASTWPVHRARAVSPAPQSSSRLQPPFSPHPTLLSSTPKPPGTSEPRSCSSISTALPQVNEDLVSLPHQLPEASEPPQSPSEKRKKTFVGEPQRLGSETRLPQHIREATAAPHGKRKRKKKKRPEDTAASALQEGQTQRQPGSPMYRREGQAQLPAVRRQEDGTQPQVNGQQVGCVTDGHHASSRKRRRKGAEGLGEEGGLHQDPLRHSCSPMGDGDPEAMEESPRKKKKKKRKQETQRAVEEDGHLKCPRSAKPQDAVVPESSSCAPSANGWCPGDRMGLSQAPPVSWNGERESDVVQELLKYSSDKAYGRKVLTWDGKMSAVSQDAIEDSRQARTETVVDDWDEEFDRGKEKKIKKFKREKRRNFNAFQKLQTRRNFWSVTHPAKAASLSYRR
How it was run: as §1

USP38 = biological target: T2, USP38 (UniProt Q8NB14)
T2 sequence (whole entry): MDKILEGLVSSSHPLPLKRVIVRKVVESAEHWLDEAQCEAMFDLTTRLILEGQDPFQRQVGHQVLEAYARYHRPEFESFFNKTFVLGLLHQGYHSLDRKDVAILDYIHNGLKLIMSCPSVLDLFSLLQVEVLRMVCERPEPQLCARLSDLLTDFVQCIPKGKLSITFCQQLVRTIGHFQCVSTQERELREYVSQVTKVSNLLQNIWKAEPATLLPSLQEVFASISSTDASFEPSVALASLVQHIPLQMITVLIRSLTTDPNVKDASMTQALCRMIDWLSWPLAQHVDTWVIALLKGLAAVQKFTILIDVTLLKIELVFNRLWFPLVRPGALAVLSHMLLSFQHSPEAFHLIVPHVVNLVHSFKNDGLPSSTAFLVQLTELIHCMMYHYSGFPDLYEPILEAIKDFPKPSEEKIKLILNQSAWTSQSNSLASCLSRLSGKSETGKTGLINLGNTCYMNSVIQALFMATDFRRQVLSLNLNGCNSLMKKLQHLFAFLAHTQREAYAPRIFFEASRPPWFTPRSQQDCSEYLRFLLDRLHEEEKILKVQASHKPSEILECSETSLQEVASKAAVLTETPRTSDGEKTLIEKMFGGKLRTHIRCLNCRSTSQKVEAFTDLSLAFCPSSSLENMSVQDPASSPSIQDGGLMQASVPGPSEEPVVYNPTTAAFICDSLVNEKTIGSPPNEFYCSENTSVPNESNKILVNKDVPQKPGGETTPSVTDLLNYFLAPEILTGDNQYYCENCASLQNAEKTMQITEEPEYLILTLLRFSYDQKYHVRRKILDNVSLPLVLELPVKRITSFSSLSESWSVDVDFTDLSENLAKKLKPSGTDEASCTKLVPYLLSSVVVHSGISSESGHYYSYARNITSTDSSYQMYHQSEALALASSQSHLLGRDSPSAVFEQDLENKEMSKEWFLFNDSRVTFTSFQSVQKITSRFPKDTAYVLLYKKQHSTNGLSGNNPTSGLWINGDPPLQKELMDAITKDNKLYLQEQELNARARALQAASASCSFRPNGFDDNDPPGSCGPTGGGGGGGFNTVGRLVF
How it was run: as §1

USP39 = biological target: T3, USP39 (UniProt Q53GS9)
T3 sequence (whole entry): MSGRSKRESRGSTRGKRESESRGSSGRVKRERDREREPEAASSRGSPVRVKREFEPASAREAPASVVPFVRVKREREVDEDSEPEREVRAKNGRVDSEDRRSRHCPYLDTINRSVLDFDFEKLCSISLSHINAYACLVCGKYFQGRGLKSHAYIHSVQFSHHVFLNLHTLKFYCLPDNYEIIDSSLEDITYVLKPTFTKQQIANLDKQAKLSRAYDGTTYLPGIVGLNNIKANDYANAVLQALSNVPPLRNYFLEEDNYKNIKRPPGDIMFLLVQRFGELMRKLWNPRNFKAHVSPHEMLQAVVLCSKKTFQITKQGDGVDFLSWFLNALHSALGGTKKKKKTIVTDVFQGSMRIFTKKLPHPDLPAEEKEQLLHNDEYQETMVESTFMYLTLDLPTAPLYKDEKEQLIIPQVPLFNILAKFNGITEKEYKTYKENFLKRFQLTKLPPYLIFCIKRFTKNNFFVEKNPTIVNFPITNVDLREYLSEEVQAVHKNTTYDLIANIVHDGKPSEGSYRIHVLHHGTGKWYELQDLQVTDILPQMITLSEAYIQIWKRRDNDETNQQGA
How it was run: as §1

USP4 = biological target: T4, USP4 (UniProt Q13107)
T4 sequence (whole entry): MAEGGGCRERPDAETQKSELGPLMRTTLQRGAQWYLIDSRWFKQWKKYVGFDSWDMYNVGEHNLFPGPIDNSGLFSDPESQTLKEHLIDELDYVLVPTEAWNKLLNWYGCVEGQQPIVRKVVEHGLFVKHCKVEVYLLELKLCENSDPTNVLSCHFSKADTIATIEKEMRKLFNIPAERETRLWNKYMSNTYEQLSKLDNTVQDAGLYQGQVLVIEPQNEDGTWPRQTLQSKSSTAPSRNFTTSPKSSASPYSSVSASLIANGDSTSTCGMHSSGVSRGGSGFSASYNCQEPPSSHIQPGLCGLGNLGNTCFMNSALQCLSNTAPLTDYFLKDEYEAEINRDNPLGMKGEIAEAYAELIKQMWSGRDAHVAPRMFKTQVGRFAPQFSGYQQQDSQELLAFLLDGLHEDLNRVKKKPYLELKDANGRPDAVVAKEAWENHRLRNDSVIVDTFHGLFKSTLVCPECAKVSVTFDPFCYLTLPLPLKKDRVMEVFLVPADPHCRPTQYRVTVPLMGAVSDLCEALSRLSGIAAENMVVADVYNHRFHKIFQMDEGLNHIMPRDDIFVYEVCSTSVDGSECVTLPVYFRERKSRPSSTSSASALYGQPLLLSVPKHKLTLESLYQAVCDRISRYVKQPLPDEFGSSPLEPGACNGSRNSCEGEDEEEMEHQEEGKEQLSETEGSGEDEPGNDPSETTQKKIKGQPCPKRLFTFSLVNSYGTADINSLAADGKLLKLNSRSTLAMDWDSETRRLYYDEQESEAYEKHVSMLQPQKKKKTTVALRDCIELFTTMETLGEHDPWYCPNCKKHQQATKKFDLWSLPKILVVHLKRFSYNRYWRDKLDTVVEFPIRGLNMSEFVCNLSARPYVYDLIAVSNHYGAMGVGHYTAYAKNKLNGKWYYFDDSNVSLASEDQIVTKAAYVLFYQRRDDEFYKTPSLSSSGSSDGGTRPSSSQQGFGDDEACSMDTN
How it was run: as §1

Measured: log2 ratio of Biotin-Ahx-Ub-VS probe labelling

Chain of USP34 (Q70CQ2 whole entry, the tested form may be a part): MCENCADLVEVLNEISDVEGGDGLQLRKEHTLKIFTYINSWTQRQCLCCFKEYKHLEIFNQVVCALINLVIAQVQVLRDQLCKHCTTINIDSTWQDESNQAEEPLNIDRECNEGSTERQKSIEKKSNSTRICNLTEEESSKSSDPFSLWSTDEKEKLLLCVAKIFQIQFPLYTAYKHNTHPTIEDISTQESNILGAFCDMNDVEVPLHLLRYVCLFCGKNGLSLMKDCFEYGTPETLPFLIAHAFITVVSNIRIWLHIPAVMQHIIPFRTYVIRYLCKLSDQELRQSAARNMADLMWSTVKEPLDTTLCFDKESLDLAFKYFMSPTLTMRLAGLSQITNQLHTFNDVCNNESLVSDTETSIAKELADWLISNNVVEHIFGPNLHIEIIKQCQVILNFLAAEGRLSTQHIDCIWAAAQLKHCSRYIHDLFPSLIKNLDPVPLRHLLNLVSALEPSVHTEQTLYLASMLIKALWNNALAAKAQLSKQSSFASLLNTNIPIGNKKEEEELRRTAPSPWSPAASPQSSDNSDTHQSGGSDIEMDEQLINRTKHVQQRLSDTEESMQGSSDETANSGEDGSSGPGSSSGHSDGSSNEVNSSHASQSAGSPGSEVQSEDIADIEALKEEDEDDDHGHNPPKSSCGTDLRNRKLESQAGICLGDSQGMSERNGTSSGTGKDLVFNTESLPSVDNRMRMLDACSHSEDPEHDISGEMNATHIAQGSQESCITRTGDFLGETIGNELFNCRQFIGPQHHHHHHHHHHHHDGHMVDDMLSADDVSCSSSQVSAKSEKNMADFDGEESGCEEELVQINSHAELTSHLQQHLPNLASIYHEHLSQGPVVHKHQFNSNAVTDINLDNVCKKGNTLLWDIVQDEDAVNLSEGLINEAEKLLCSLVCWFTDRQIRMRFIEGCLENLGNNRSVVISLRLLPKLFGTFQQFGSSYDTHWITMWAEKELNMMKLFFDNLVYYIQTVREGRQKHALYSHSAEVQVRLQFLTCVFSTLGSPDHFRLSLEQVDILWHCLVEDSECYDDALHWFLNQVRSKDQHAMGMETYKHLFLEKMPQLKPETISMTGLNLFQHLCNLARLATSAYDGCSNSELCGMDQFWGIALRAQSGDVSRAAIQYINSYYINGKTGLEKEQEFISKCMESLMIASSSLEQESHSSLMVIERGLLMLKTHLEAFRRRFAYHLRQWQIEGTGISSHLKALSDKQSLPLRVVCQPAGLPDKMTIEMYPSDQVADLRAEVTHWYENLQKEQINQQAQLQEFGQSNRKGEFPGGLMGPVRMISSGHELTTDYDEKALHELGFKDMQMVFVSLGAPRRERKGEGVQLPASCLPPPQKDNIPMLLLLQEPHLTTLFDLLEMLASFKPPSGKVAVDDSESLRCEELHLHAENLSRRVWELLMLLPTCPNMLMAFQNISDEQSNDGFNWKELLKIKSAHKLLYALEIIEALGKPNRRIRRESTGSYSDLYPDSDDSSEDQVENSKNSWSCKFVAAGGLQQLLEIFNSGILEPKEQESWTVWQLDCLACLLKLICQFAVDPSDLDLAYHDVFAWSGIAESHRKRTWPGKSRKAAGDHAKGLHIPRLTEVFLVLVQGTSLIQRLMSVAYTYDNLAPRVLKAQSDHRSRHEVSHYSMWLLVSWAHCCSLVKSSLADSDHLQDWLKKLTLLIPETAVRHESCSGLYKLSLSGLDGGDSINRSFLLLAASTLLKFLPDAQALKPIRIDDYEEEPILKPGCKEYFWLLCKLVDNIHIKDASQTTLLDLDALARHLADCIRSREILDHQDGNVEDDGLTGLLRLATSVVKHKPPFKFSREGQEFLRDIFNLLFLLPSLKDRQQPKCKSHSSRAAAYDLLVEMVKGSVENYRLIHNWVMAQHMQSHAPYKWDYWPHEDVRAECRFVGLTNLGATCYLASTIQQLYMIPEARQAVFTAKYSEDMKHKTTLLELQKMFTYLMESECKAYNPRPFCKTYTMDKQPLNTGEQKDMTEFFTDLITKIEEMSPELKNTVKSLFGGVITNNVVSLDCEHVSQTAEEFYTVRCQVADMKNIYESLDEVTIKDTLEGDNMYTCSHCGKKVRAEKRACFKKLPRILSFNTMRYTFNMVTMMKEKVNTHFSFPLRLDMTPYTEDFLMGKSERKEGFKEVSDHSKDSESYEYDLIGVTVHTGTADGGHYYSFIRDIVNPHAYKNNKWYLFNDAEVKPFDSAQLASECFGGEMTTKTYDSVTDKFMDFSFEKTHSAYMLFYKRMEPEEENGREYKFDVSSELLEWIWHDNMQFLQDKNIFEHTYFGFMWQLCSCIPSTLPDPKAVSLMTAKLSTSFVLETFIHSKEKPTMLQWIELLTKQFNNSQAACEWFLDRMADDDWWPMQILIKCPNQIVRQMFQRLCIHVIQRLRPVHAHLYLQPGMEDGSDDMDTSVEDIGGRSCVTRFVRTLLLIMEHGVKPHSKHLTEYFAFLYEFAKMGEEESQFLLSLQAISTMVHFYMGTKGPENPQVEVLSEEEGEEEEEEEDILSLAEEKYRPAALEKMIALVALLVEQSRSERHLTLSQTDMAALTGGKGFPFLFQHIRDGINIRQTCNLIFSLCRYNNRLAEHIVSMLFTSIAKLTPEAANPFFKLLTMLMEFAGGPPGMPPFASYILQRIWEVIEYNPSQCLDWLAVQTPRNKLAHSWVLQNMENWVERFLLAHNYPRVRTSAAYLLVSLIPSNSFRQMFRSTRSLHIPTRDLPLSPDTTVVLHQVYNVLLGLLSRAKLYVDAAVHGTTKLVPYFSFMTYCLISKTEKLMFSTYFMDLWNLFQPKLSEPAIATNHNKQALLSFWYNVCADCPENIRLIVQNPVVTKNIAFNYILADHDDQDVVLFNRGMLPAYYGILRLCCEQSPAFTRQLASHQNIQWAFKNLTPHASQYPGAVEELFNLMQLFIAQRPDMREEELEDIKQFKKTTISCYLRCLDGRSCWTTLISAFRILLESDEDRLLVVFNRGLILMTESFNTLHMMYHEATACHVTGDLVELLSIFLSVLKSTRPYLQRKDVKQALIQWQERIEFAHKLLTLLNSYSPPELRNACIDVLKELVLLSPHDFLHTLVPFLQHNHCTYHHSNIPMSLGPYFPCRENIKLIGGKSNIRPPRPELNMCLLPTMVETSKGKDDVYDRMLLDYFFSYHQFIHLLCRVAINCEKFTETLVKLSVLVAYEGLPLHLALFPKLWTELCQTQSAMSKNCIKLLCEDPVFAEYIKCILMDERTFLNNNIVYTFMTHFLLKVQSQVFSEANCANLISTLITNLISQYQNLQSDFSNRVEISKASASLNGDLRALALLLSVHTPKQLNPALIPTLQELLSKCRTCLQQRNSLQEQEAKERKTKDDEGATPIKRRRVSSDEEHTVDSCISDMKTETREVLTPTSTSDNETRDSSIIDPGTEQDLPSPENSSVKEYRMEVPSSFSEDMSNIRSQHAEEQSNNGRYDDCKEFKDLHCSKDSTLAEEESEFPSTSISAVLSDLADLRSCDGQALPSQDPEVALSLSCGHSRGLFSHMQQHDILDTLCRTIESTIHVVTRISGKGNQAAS

Cc1n[nH]c2c1CN(C(=O)CCl)CC2
inactive: USP34 -0.404 | USP36 -0.284 | USP38 -0.715 | USP39 0.183 | USP4 -0.888
